Shown are actives, neighbours in structure and some others; about 1.8% of the full set was active somewhere.
GSTO1 inh: blocks human GSTO1 in RBBP9 counter-screen | recombinant GSTO1, activity-based probe fluorescence polarization | 300,000 compounds, 1.1% hits | P78417 | inhibition, % at 5.96 µM;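 active = inhibition above the campaign mean inhibition plus 3 SD, cut at about 35% in these data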;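 note: 0% = GSTO1-1 with DMSO and 100% = wells lacking GSTO1-1 enzyme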
LYPLA2 inh: LYPLA2 (human) inhibition in PME1 counter-screen; inhibition, % at 5.9 µM; 320,000 compounds, 0.38% hits; recombinant LYPLA2, FP-Rh probe fluorescence polarization; O95372;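 active = inhibition above the screen-wide mean plus 3 SD, limit set per campaign, cut at about 26% in these data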;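 note: 0% = LYPLA2 with DMSO and 100% = wells lacking LYPLA2 enzyme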
Target sequence (O95372 whole entry, looked up): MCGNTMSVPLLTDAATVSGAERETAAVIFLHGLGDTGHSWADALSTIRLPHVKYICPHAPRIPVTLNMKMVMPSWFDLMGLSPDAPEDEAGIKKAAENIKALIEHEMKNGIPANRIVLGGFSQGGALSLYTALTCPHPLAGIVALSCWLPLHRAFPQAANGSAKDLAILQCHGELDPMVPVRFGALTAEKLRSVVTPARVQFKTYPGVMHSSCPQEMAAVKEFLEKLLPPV
Fam108B inh: blocks mouse Fam108B hydrolase in RBBP9 counter-screen. recombinant Fam108B, FP-Rh probe fluorescence polarization. inhibition, % at 9.51 µM. 300,000 compounds, 0.33% hits;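 active = inhibition above the screen mean inhibition plus 3 SD, computed separately per campaign, cut at about 18% in these data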;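 note: inhibitors lower polarization as less probe binds the enzyme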
PME-1 primary: blocks human protein phosphatase methylesterase 1 | AID 2130 | Q9Y570 | 320,000 compounds, 0.53% hits | inhibition, % at 5.9 µM | recombinant PME-1, FP-Rh probe fluorescence polarization;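 active = inhibition above the campaign mean of all compounds plus 3 SD, cut at about 26% in these data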;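 note: competitive labeling of PME-1 active site by serine hydrolase directed probe; 0% = PME-1 with DMSO and 100% = wells lacking PME-1 enzyme; inhibitors block probe labeling so polarization falls and inhibition rises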
LYPLA1 counter: blocks human lysophospholipase 1, a PME1 counter-screen. recombinant LYPLA1, FP-Rh probe fluorescence polarization. inhibition, % at 5.9 µM. O75608. AID 2174. 320,000 compounds, 0.16% hits;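 active = inhibition above the mean of all tested compounds plus 3 SD, set per campaign, cut at about 14% in these data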;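 note: inhibitors block serine hydrolase probe labeling of LYPLA1 so polarization falls; 0% = enzyme with DMSO and 100% = wells lacking LYPLA1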
Target sequence (O75608 whole entry, looked up): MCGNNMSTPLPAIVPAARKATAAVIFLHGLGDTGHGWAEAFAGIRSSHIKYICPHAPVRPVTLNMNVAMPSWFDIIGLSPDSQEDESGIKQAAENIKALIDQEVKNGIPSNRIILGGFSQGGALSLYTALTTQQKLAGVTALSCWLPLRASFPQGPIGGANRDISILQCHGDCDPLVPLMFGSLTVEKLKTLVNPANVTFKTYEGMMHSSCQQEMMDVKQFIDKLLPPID
PAD4 FP inh: inhibitors of human PAD4 | 330,000 compounds, 0.41% hits | inhibition, % at 6.36 µM | recombinant PAD4, RCA probe fluorescence polarization;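 active = percent inhibition above a cutoff equal to the mean of all tested compounds plus 3 SD, cut at about 15% in these data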;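 note: 0% = PAD4 with RCA probe and DMSO and 100% = probe without PAD4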
PAD4 confirm: PAD4 (human) inhibition, confirmed | shares compounds with PAD4 FP inh | recombinant PAD4, RCA probe fluorescence polarization | 1,200 compounds, 28% hits | inhibition, % at 6.36 µM;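 active = mean inhibition across replicates above the hit cutoff set by the earlier primary screen, cut at about 15% in these data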;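 note: inhibitors block active-site labeling by the probe so polarization falls; 0% = PAD4 with probe and DMSO and 100% = probe without PAD4 enzyme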
Active calls of the source: *; x = no result shown.

SMILES	GSTO1 inh	LYPLA2 inh	Fam108B inh	PME-1 primary	LYPLA1 counter	PAD4 FP inh	PAD4 confirm
CC1=C(C#N)C(=O)OC(C)(C)C1	7.1	15.5	11.7	13.6	14.1	47.5*	15.4*
Cc1oncc1C(=O)N1CCCC(CO)(Cc2ccc(F)cc2F)C1 (centres undefined)	5.1	3.7	-1.1	0.1	-2.2	1.6	x
COc1ccc2c(c1)CCc1cn3nc(C)cc3nc1-2	-3.8	3.6	0.0	0.4	1.4	15.7*	4.8
Fc1ccccc1-c1cc2ccccc2cn1	x	1.6	x	-4.0	-2.8	15.4*	12.3
CCCCC1=CC2=CC(=O)C(C)(OC(=O)CC)C(=O)C2=CN1CCc1ccccn1 (centres undefined)	10.3	-0.6	6.2	-0.1	-0.4	-8.1	x
CC1=NN(c2ccc(Cl)cc2)C(=O)C1C(c1ccccc1O)c1c(C)[nH]n(-c2ccc(Cl)cc2)c1=O (centres undefined)	72.2*	21.5	17.2	12.2	6.9	66.8*	-7.6
C=CCN1CN(S(=O)(=O)c2cccc(Cl)c2)c2nc3ccccc3nc21	-1.4	5.6	-4.7	8.6	0.3	46.4*	3.0
COc1cc(N2C(=O)CSC23C(=O)Nc2ccccc23)cc(OC)c1OC (centres undefined)	-6.3	4.7	-2.1	0.3	0.0	15.1*	16.4*
CCC(=O)NC(=S)Nc1ccc(NC(=O)c2ccccc2[N+](=O)[O-])cc1	-4.7	14.4	6.8	-0.7	-0.3	-4.9	x
Cc1ccc(C)c(N2CCN(C(=O)c3ccc(CSc4nc5ccncc5[nH]4)cc3)CC2)c1	1.8	0.0	-4.0	-9.8	-0.6	-2.6	x
O=C(c1ccc(N2CCN(C(=O)c3ccccc3Br)CC2)cc1)c1cccc(F)c1	1.1	-0.3	-7.1	1.5	-0.8	-2.1	x
O=C(Nc1nc(=O)c2ccccc2s1)c1ccc(F)cc1	2.3	-0.4	-4.1	-12.8	-3.5	16.1*	0.8
O=C1CSC(c2ccccc2O)N1Cc1ccccc1 (centres undefined)	4.6	-4.2	-1.7	-5.1	-0.1	40.5*	0.3
Nc1cc(N)nc(SCC(=O)Nc2ccc(Br)cc2Cl)n1	-2.5	7.9	-0.8	-7.3	0.6	3.3	x
Cc1ccc(CN2CCN(/N=C/c3ccc(C(=O)O)cc3)CC2)cc1	1.6	-1.7	9.8	-5.9	-1.5	4.9	x
CC(C)C1OC2(C)OC(=N)C1(C#N)C(C#N)(C#N)C2c1ccccc1 (centres undefined)	11.2	6.6	12.2	12.1	11.3	19.2*	16.0*
COc1ccc(N(C)S(=O)(=O)c2cccc(C(=O)OCC(=O)N3CC(C)CC(C)C3)c2)cc1 (centres undefined)	x	x	x	x	x	17.1*	2.9
Cc1cccc(N2C(=O)c3cccc4c(N)ccc(c34)C2=O)c1	9.5	17.8	13.5	13.6	11.7	27.1*	22.2*
Cc1cc2ccccc2n1CCNC(=O)COc1ccccc1	-0.3	0.4	4.6	-9.4	-0.6	23.1*	8.8
CC(C)(CNC(=O)c1cc2c(s1)CCCC2)N1CCOCC1	2.6	4.0	3.9	1.6	0.4	0.5	x
CCCCc1sc(-c2c(C#N)c(N)nc3c2CCCCC3)cc1[N+](=O)[O-]	5.0	7.9	-2.5	-0.3	2.2	-0.8	x
O=C(NCCCO)c1nnc(Cc2c(F)cccc2Cl)o1	1.7	-1.6	1.1	-1.9	-2.2	49.9*	6.1
CCC(=O)Nc1ccccc1Sc1ncnc2scc(-c3ccccc3)c12	2.9	6.8	-1.1	7.4	3.8	21.4*	9.2
Cc1c(C(=O)NNC(=S)NCc2ccc(Cl)cc2)oc2ccccc12	5.9	3.1	8.7	3.4	-2.8	2.0	x
O=C(O)[C@H](Cc1ccccc1)NC(=O)N1CCC(Cc2ccccc2)CC1	1.5	2.2	1.0	-6.7	0.9	42.0*	-0.4
CC(=O)N1CCN(S(=O)(=O)c2cccc(C(=O)OCC(=O)N(CCC#N)c3ccc(F)cc3)c2)CC1	x	23.8	x	19.1	13.8	29.4*	3.1
O=[N+]([O-])c1ccc2nc(-c3ccccc3)n(OCc3ccc(Cl)cc3)c2c1	-0.4	-3.7	3.9	2.1	-7.0	84.1*	4.0
CC1C(=O)OC(c2ccc(Br)cc2)C(C)(C)C1=O (centres undefined)	4.5	-1.3	-2.2	4.3	0.9	1.0	x
COc1ccc(OC)c(S(=O)(=O)N(C(C)=O)c2ccc3oc(=O)sc3c2)c1	23.5	-1.9	-0.7	-3.0	0.9	25.1*	15.5*
